Results filed as inconclusive are left out. Active and inactive are the calls of the source. The call rests on the fitted dose curve; in most records, active means well fitted inhibition curve with a large enough effect; inconclusive means small, poorly fitted or top-dose-only effect; inactive means no such curve, though single readings can be large or run the other way.

For the first test, the target named is Retinaldehyde dehydrogenase 3 (Homo sapiens) (UniProt P47895). Briefly: qHTS for Inhibitors of the Aldehyde Dehydrogenase Family (ALDH1A3) Confirmatory screens (AID 2061311). Further: potency means the concentration at half of the fitted maximal effect; nearly all actives have a fitted effect of over 60% in size. The following applies: ALDH inhibition qHTS; series mostly up to 46 µM; activity change, negative = inhibition: at the top concentration.
For `CCc1noc(-c2cccn3c(CNC(=O)COc4ccc(F)cc4)nnc23)n1`, the Potency is 7.08 µM (active).

For the compound `CC(=O)Nc1sc2c(c1-c1cc3ccccc3o1)CCNC2`, the Potency is 11.3 µM (active).

Take `Cc1ccnc(NC(=S)N2CCN(c3ccc(O)cc3)CC2)c1`: the Potency was 12.7 µM (active).

In the case of `Cc1ccnc(NCc2ccc(O)c3ncccc23)c1`, the Potency is 7.12 µM (active).

The target in another test is Retinal dehydrogenase 2 (Homo sapiens) (UniProt O94788). The test is described as follows: qHTS for Inhibitors of the Aldehyde Dehydrogenase Family (ALDH1A2) Confirmation screens (AID 2061314). Further: nearly all actives have a fitted effect of over 65% in size. On activity, negative = inhibition: on the % scale 0 is the no-effect control and ±100 the full control effect. The note with it: ALDH1A2 enzyme inhibition qHTS confirmation; series mostly up to 45.9 µM; activity, negative = inhibition: at the top concentration. Background: In qHTS, concentration-response curves come from the screen itself.
Take `COCCNC(=O)CCSc1nc(-c2ccc(OC)cc2)cc(C(F)(F)F)n1`: the “activity, negative = inhibition” value was -22.7% (inactive).

In the case of `COc1ccccc1C(=O)Nc1ccc(-c2cc(C(F)(F)F)nn2-c2ccccc2)cc1`, the “activity, negative = inhibition” value was 1.15% (inactive).

For the compound `COCCNC(=O)CNC(=O)c1ccc(-c2cccc(C(F)(F)F)c2)cc1`, the call was inactive.

Regarding `Cn1c(=O)n([C@H]2CCCN(C(=O)c3cccnc3)C2)c2ncccc21`, the “activity, negative = inhibition” value was -8.73% (inactive).

With `COc1cc(OC)cc(C(=O)NCCc2csc3nc(-c4ccccc4F)nn23)c1`, the “activity, negative = inhibition” value was -2.68% (inactive).

On to `NS(=O)(=O)c1ccc(-n2nc(-c3ccncc3)nc2C2CCOC2)cc1` (stereo unspecified), for which the “activity, negative = inhibition” value is -18.6% (inactive).

With `COc1cccc(-c2nnc(-c3ccccc3NC(=O)c3cccc(C(F)(F)F)c3)o2)c1`, the “activity, negative = inhibition” value was -1.27% (inactive).

For the compound `CCn1cc(C(=O)N(C)c2cc(C)ccc2C)c2cc(OC)c(OC)cc2c1=O`, the “activity, negative = inhibition” value is -30.1% (inactive).

As to `O=C(COc1ccccc1-c1nc(-c2ccccc2)no1)Nc1cccc([N+](=O)[O-])c1`, the “activity, negative = inhibition” value was -19.6% (inactive).

As for `Cc1nc2c(c(C)c1CCC(=O)Nc1ccc(F)cc1)c(=O)n(C)c(=O)n2C`, the outcome was inactive.

Turning to `CCOc1ccc(C(=O)Nc2ccc(NC(=O)c3ccccc3)cc2)cc1Br`, the “activity, negative = inhibition” value was -29.5% (inactive).

In the case of `COc1ccc(OC)c(N(CC(=O)NCc2ccccc2)S(=O)(=O)c2ccccc2)c1`, the “activity, negative = inhibition” value is -16.7% (inactive).

Source of the values: PubChem BioAssay (NCATS).
